Most compounds without a hit are left out; they make up all but 1.5% or so of the library.
GALK inhibitor: qHTS Assay for Inhibitors of Human Galactokinase (GALK); Potency, µM (doses to about 57.5 µM), usual class: inhibitors; actives 0.007% (n = 270,000); Purified GALK, Kinase-Glo residual ATP luminescence
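The enzyme phosphorylates galactose (100 uM) using ATP (35 uM); inhibition is detected as higher residual ATP, quantified by bioluminescence after 1 h reaction at room temperature, pH 8.0.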
USP1 inh: Inhibitors of USP1/UAF1: Primary Screen. Potency, µM (doses to about 57.1 µM), usual class: inhibitors. Ubiquitin carboxyl-terminal hydrolase 1 (Homo sapiens), O94782. recombinant USP1/UAF1, Ub-Rhodamine cleavage fluorescence. actives 0.23% (n = 390,000); also: nearly all actives have a fitted effect of over 60% in size
Target sequence (O94782 whole entry, looked up): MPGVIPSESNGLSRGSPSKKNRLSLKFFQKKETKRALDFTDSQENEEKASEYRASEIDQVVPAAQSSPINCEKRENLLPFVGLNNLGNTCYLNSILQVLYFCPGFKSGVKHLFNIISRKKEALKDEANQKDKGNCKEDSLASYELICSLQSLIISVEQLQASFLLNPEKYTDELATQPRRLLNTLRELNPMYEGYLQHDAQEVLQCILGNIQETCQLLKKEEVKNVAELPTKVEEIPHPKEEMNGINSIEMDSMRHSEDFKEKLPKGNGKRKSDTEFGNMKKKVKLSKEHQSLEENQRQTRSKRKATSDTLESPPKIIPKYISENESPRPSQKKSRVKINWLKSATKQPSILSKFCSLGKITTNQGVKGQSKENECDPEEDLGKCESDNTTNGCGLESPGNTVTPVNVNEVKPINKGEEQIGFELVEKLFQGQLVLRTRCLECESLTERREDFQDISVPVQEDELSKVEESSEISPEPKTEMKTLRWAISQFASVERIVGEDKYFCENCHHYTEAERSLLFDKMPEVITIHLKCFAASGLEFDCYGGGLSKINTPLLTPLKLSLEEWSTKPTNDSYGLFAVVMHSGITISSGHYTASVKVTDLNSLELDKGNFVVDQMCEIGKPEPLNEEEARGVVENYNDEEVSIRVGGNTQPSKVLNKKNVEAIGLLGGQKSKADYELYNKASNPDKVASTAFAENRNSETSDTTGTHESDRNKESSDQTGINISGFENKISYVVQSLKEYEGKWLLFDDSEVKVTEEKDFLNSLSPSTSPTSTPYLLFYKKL
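High-throughput fluorogenic screen: 1nM USP1/UAF1 complex, Ub-Rho substrate 150nM final, 50mM HEPES pH 7.8 with 0.5mM EDTA, 0.1 mg/ml BSA, 1mM TCEP and 0.01% Tween-20.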
TrxR1 substrate: qHTS Assay for Substrates of Mammalian Selenoprotein Thioredoxin Reductase 1 (TrxR1): qHTS; purified TrxR1 substrate turnover, NADPH consumption readout; Potency, µM (highest dose often 114 µM); actives 0.01% (n = 390,000); Thioredoxin reductase 1, cytoplasmic (Rattus norvegicus), O89049; also: nearly all actives have a fitted effect of over 50% in size
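Rat TrxR1, dispensed at 90 nM, was prereduced with 400 uM NADPH (final) for 5 min at ~22 deg C, then incubated with compound 15 min before 400 uM selenite. A first-read NADPH fluorescence drop versus no-compound background flagged substrates.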
FBPA coupling cs: qHTS Assay for Inhibitors of Fructose-1,6-bisphosphate Aldolase from Giardia Lamblia: Coupling assay counterscreen. AID 2472, 2010. activity change, negative = inhibition, % at 58.2 µM, hits read low. coupling enzyme system counterscreen, AmpLite Red fluorescence. actives 0.67% (n = 290,000); in the data active = activity change below about -30%
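First, compound is pin-transferred into glyceraldehyde-3-phosphate coupling-enzyme reagent at 57.5 uM final and held 10 min at RT. Next, substrate, coupling system and AmpLite Red are added. After 20 min RT, fluorescence (525/598 nm) is read.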
rTrxR1 inhibitor: qHTS Assay for Inhibitors of Mammalian Selenoprotein Thioredoxin Reductase 1 (TrxR1): qHTS | Thioredoxin reductase 1, cytoplasmic (Rattus norvegicus), O89049 | recombinant rTrxR1, NADPH fluorescence consumption, selenite substrate | AID 588453, 2011 | actives 1% (n = 390,000) | Potency, µM (doses to about 114 µM), hits mostly inhibitors; also: nearly all actives have a fitted effect of over 65% in size
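Rat TrxR1 (90 nM in the dispensed reagent) was pre-reduced with 400 uM NADPH for 5 min at room temperature, then incubated with compound for 15 min. After 400 uM selenite was added, NADPH fluorescence (Ex 340/Em 450 nm) was followed for 8 min.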
Numbers stand for hits; n = inactive; u = inconclusive; x = no result shown; [ ] = dose if it differs, or a comment. Unless noted, calls follow the shape of the dose curve; as a rule, active = well fitted curve in the direction sought with a large enough effect; inconclusive = small, poorly fitted or top-dose-only effect, or another doubt; inactive = no such curve, though single readings can be large; an effect the other way counts as inactive or inconclusive.

SMILES	GALK inhibitor	USP1 inh	TrxR1 substrate	FBPA coupling cs	rTrxR1 inhibitor
Cc1noc2c1C(c1ccc(N(C)C)cc1)C1=C(CC(C)(C)CC1=O)N2 (stereo not given)	n	n	n	n	50µM
CCC[n+]1c(/C=C/c2c(OC)cc(OC)cc2OC)ccc2ccccc21	x	x	n	x	n
O=C(O)C(Cc1ccccc1)N1C(=O)/C(=C/C=C/c2ccco2)SC1=S (stereo not given)	n	u	n	n	20µM
Cc1nnc(N/N=C/c2cc([N+](=O)[O-])c(N3CCC(C)CC3)cc2N2CCC(C)CC2)n1N	n	n	n	-44.6	n
CCCOC(=O)c1cc(-c2ccc(/C=C3/C(=O)N(C)C(=O)C(C#N)=C3C)o2)ccc1Cl	x	u	n	x	18µM
O=[N+]([O-])/C(C(Cl)=C(Cl)Cl)=C(/NC1CC1)Sc1ccccc1	n	n	n	n	u
Cc1cccc(CN2CCN(C(=O)CCl)CC2)c1	n	n	n	n	11µM
COc1ccccc1/C=C/C=C1\Oc2c(ccc(O)c2CN2CCN(CCO)CC2)C1=O	n	31.6µM	n	n	25.1µM
O=C1NC(=O)/C(=C/c2ccc3c(c2)OC(F)(F)O3)S1	x	x	n	x	n
C=CCN1C(=O)/C(=C/C=C2/N(CC)c3ccc(S(=O)(=O)N(C)C)cc3N2CC)SC1=S	n	28µM	n	n	u
O=S(=O)(NCC(c1ccco1)S(=O)(=O)c1cccs1)c1ccc(F)c(C(F)(F)F)c1 (stereo not given)	x	n	n	x	0.45µM
O=C(NCc1ccc2c(c1)OCO2)c1cc2c(s1)CSC2	x	n	n	n	n
Cc1cccc(N2C(=O)C(Cl)=C(Nc3c(C)n(C)n(-c4ccccc4)c3=O)C2=O)c1C	n	n	n	n	22.4µM
COc1ccc(OCc2cc(C(=O)N(C)C3CCOCC3)no2)c2ccccc12	n	u	n	-36.8	n
COC(=O)C[C@H]1c2cc(C(F)(F)F)ccc2S(=O)(=O)N1C(C)C	x	x	n	x	n
O=c1c(Cc2ccccc2)c(O)nc2n1CCS2	x	n	n	n	n
CN(C)CCC(=O)c1ccc2c(c1)OCO2	n	n	n	n	0.316µM
O=C(Nc1ncc([N+](=O)[O-])s1)c1ccc2c(c1)OCO2	n	n	n	-32	n
CCOC(=O)NC1(NCC(C)C)Oc2ccccc2O1	n	n	n	n	u
O=S(=O)(Nc1cccc2ccccc12)c1cccc2ccccc12	x	x	n[0.457 µM]	x	n
Cc1ccc(S(=O)(=O)N2CCCCC2)cc1NC(=O)Cn1cnnn1	n	n	n	n	n
Oc1cccc(CN2CCCCC2)c1	n	n	n	n	n
C=C1C=C(C(F)F)n2ncc(C(=O)NC(C)CC)c2N1 (stereo not given)	x	x	n	x	n
Cc1c(C#N)c(NC(=O)COC(=O)c2cc(Cl)c3c(c2)OCCCO3)n(Cc2ccco2)c1C	x	x	n	x	n
CCOc1ccccc1C(=O)Nc1c[nH]c(=O)[nH]c1=O	n	n	n	-32.7	n
Clc1ccc(CSc2nnc(-c3cccnc3)n2Cc2ccco2)c(Cl)c1	n	n	n	n	40µM
CC(CCC(C)[n+]1cccc(C#N)c1)[n+]1cccc(C#N)c1 (stereo not given)	x	x	n	x	n
CC(C)Nc1nc(-c2ccccc2)nc(-n2ccnc2)n1	n	n	n	n	n

Source: PubChem BioAssay (National Center for Advancing Translational Sciences (NCATS))
